Compounds with a hit are over-represented: about 4.8% of the library has one in this group of screens.
DAX1 inh-1: DAX1 (NR0B1) inhibitors, primary screen, cell-based, HEK293, Gal4-DAX1, luciferase luminescence; Nuclear receptor subfamily 0 group B member 1 (Homo sapiens), P51843; HEK293 Gal4-DAX1 luciferase reporter; inhibition, % at 6.75 µM; AID 504766, 2011; hit rate 0.99% among 340,000;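 active = inhibition above the mean over all tested compounds plus 3 SD, cut at about 4.2% in these data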;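 note: inhibition shows as a rise in luminescence from relieved DAX1 repression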
Target sequence (P51843 207-470 limits assumed): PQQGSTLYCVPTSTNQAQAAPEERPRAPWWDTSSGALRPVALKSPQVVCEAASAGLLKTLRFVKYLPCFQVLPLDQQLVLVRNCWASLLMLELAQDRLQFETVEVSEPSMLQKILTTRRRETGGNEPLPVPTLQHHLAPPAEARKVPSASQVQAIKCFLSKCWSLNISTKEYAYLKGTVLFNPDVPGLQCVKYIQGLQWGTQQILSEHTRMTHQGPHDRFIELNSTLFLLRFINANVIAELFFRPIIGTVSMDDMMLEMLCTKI
DAX1 inh-2: DAX1 (NR0B1) inhibitors on StAR promoter, primary screen, cell-based, luminescence, SF-1 (NR5A1), full-length DAX-1; inhibition, % at 6.8 µM; AID 652010, 2013; HEK293T StAR-luciferase reporter, SF-1/DAX-1 repression relief; hit rate 1.1% among 370,000;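 active = inhibition above the mean over all tested compounds plus 3 SD, cut at about 3.6% in these data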;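 note: higher inhibition means more luminescence from relief of DAX-1 repression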
SMARCA2 activ: SMARCA2 (BRM) function activators, primary screen, cell-based, luminescence, high throughput | MG213 cells, MMTV-luciferase reporter, dexamethasone, overnight | activation, % at 9.1 µM | hit rate 1% among 370,000 | AID 652017, 2013; in the data active = activation above about 7.8%
hcDAF-12 act: H. contortus DAF-12 nuclear receptor activators, primary screen, cell-based, luminescence, HEK293, lit1-tk-luc reporter; HEK293 hcDAF-12 lit1-tk-luc reporter; 0% DMSO, 100% Δ7-dafachronic acid; activation, % at 6.8 µM; hit rate 1.4% among 370,000; AID 652067, 2013;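 active = activation above the mean of all tested compounds plus 3 SD, cut at about 5.5% in these data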
hgDAF12 agonist: H. glycines DAF-12 receptor agonists, primary screen, cell-based, luminescence, HEK293, GAL4 fusion, UAS-luciferase; Nuclear hormone receptor DAF-12 (Heterodera glycines), GAL4 fusion; activation, % at 6.8 µM; HEK293 GAL4-hgDAF12 UAS-luciferase reporter, agonist luminescence; normalized to butyrate control; AID 687014, 2013; hit rate 1.8% among 370,000;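 active = activation above a cutoff set at the mean of all screened compounds plus 3 SD, cut at about 10% in these data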
ssDAF12 agonist: S. stercoralis DAF-12 nuclear receptor activators, primary screen, cell-based, luminescence, HEK293, GRIP1 co-expression, lit1-tk-luc. Nuclear hormone receptor DAF-12 (Strongyloides stercoralis). HEK293 ssDAF-12/GRIP1 lit1-tk-luc reporter; % of 3 µM dafachronic acid response. activation, % at 6.8 µM. hit rate 1% among 370,000. AID 652126, 2013;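 active = activation above the mean over all tested compounds plus 3 SD, cut at about 0.9% in these data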
SMARCA2 conf: SMARCA2 (BRM) function activators, confirmation, cell-based, luminescence, triplicate; shares compounds with SMARCA2 activ; MG213 cells, MMTV-luciferase with dexamethasone, overnight; MG213 cells expressing E1A, Rb sequestered; DMSO wells 0%, reference activator 100%; activation, % at 9.1 µM; hit rate 30% among 3,500; AID 652260, 2013;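 active = activation above its plate's cutoff, the mean activation of tested wells plus 3 SD, cut at about 7.9% in these data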
VP16 Luc act: GAL4-VP16 luciferase reporter activation, counter-screen for SMARCA2 (BRM) activator project, cell-based, pG5luc, luminescence, high throughput. hit rate 41% among 3,500. activation, % at 9.1 µM. shares compounds with SMARCA2 activ. AID 686939, 2013. HEK293 GAL4-VP16 pG5luc reporter; scaled: DMSO wells 0%, SAHA wells 100%;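 active = activation above the solvent-only control well mean plus 3 SD, averaged across control plates, cut at about 5.2% in these data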
Large screens that a line does not name were inactive (follow-up assays come after a bar, where shown).

CCOC(=O)c1sc(-c2ccccc2)cc1N	SMARCA2 activ 9.0 | SMARCA2 conf inactive | VP16 Luc act 6.4
O=C(Nc1nc(-c2cccc(Br)c2)cs1)Oc1ccccc1	SMARCA2 activ 8.4 | SMARCA2 conf 8.0 | VP16 Luc act inactive
CSc1nc2ccc(NC(=O)c3ccc(=O)n(C)n3)cc2s1	none
Fc1ccc(Nc2cncc(-c3ccsc3)c2)cc1Cl	none (no result: DAX1 inh-1)
CCc1ccc(NC(=O)CCCn2nc(CC)n3c(cc4occc43)c2=O)cc1	SMARCA2 activ 9.6 | SMARCA2 conf inactive | VP16 Luc act inactive
COc1ccc2cc3cc(C(=O)NCCCN4CCc5ccccc5C4)sc3nc2c1	none
CCOc1ccccc1CN1CCN(S(=O)(=O)CC)CC1	none
CC1CC1C(=O)OCC(=O)Nc1ccc(N=Nc2ccccc2)cc1 (centres undefined)	none
CC(C(=O)O)n1c(-c2ccn[nH]2)n[nH]c1=S (centres undefined)	none
N#Cc1c(/N=C/N2CCOCC2)sc2c1CCCCC2	SMARCA2 activ 17.7 | SMARCA2 conf inactive | VP16 Luc act 11.7
COc1ccc2cc3cc(C(=O)NC(C)C)oc3nc2c1	SMARCA2 activ 9.1 | SMARCA2 conf inactive | VP16 Luc act inactive
O=C(COc1ccccc1)OCC(=O)c1c[nH]c2ccccc12	none
N#Cc1ccccc1OCC(=O)Nc1ccc2c(c1)OCCCO2	none
NC(=O)C1CC(=O)N(c2ccc(OCc3c(Cl)cccc3Cl)cc2)C1 (centres undefined)	SMARCA2 activ 8.7 | SMARCA2 conf inactive | VP16 Luc act inactive
Cc1ccccc1NC(=O)CN(C)S(=O)(=O)c1ccc2c(c1)n(C)c(=O)c(=O)n2C	none
NC(=O)c1ccc(NC(=O)c2ccc3c(c2)OCO3)cc1	none
CN(C)CCOc1nc(-c2ccccc2)nc2c1oc1ccccc12	SMARCA2 activ 16.1 | SMARCA2 conf 31.2 | VP16 Luc act inactive
COc1ccc2c(c1)NC(=O)[C@@]2(CCN1C(=O)c2ccccc2C1=O)c1[nH]c2ccccc2c1CCN1C(=O)c2ccccc2C1=O	none (no result: DAX1 inh-1, DAX1 inh-2, SMARCA2 activ)
CCC(OCC(O)CN1CCN(CCN2C(=O)c3cccc4cccc(c34)C2=O)CC1)c1ccccc1 (centres undefined)	SMARCA2 activ 9.4 | SMARCA2 conf inactive | VP16 Luc act inactive
C=CCN=C1NC(CCc2ccccc2)C(C(=O)OC)=C(C)N1Cc1ccccc1C(F)(F)F (centres undefined)	none (no result: DAX1 inh-1)
Cc1cccc(OCC(=O)O/N=C(\N)c2ccccn2)c1C	SMARCA2 activ 9.2 | SMARCA2 conf 10.1 | VP16 Luc act 7.0
O=C(Nc1cccc(F)c1)Nc1ccc2c(c1)CCC2	SMARCA2 activ 8.8 | SMARCA2 conf 9.8 | VP16 Luc act 6.5
C/C(=N\Nc1ccc(Cl)c(C(=O)O)c1)c1ccccn1	SMARCA2 activ 13.2 | SMARCA2 conf inactive | VP16 Luc act inactive
CCOC1=C2CN(S(=O)(=O)c3ccc(C)cc3)C(c3ccccc3)CC2N(S(=O)(=O)c2ccccc2Cl)C(c2ccccc2)C1 (centres undefined)	none (no result: DAX1 inh-1)
COCC(=O)N1CCC(Oc2cccc(C(=O)NCc3ccccn3)c2)CC1	none
O=C(NC1CCCC1)C1C(c2ccc(C(F)(F)F)cc2)=Nc2ccccc2N1C(=O)c1ccccc1 (centres undefined)	DAX1 inh-2 3.6, SMARCA2 activ 13.5, hcDAF-12 act 5.7 (no result: DAX1 inh-1) | SMARCA2 conf inactive | VP16 Luc act 5.8
COc1cccc(NC(C)C(=O)Nc2cc([N+](=O)[O-])ccc2Cl)c1 (centres undefined)	none
COC(=O)c1ccccc1NC(=O)COc1ccc2c(c1)OCO2	none
Cn1c(C(=O)NCCCN2CCOCC2)cc2c(=O)n(C)c3ccccc3c21	none
COc1cc2c(cc1CN1CCN(C(=O)c3cc(OC)c(OC)c(OC)c3)CC1)OCO2	none
CC1(C(=O)NCc2ccc(F)c(F)c2)Cc2c(-c3cccc(C(F)(F)F)c3)ccnc2O1 (centres undefined)	none (no result: DAX1 inh-1)
COc1c(C(=O)Nc2nccs2)ccc2ccccc12	SMARCA2 activ 10.2 | SMARCA2 conf 10.2 | VP16 Luc act 10.8
O=S1(=O)CC(N2CCN(CCO)CC2)CN1Cc1ccc(F)cc1 (centres undefined)	SMARCA2 activ 8.1 (no result: DAX1 inh-1) | SMARCA2 conf inactive | VP16 Luc act inactive
CC(NC(=O)CCSCc1ccccc1F)c1ccccc1 (centres undefined)	SMARCA2 activ 12 | SMARCA2 conf inactive | VP16 Luc act inactive
C=CCn1c(C)cc(C(=O)COC(=O)c2n[nH]c(=O)c3ccccc23)c1C	none
Fc1ccc(OCc2nc3ccccc3s2)cc1	SMARCA2 activ 9.1, hcDAF-12 act 6.2, hgDAF12 agonist 11.3, ssDAF12 agonist 1.1 | SMARCA2 conf inactive | VP16 Luc act 11.5
C/C(CC(=O)Nc1ccc(Cl)c(C(F)(F)F)c1)=N\NC(=O)c1cccc(O)c1	SMARCA2 activ 10.4 | SMARCA2 conf inactive | VP16 Luc act inactive
CC(=O)N1CC(C)Oc2ccc(S(=O)(=O)NC(CC(=O)O)c3ccc(C)cc3C)cc21 (centres undefined)	none
CCOC(=O)c1nn(-c2ccc3ccccc3c2)cc1O	DAX1 inh-2 4.4, SMARCA2 activ 8.2, hgDAF12 agonist 13 | SMARCA2 conf inactive | VP16 Luc act 5.6
Cc1ccccc1C(=O)NNC(=O)c1ccc(Br)cc1	SMARCA2 activ 9.0 | SMARCA2 conf inactive | VP16 Luc act 5.5
O=C(c1cc(-c2ccc(Cl)cc2)on1)N1CCCCCC1	SMARCA2 activ 10 | SMARCA2 conf 8.1 | VP16 Luc act 9.2
CC(C)CC1NC(=O)N(CC(=O)NC2CCCc3ccccc32)C1=O (centres undefined)	none
